The record followed here is PubChem BioAssay.

A short description of experiment [1]: small molecules captured by biotinylated probe aFSTL3 – biochemical, small-molecule microarray, fluorescence 635/667, stem cell growth factor project, primary screen (AID 1064).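 Further: measures binding of the biotinylated anti-FSTL3 antibody to printed compounds.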 Conditions: higher = more signal.
A short description of experiment [2]: binders from COS7 lysate, DM2A8 probe, primary screen, torsin A project, cell lysate, small-molecule microarray, fluorescence 635/667 (AID 1065). Conditions: higher = more signal, COS7 lysate expressing mutant human TOR1A.
Experiment [3] in a line: small molecules captured by biotinylated probe aFGF2 – biochemical, small-molecule microarray, fluorescence 635/667, stem cell growth factor project, primary screen (AID 1067).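 Further: measures binding of biotinylated aFGF2 protein to printed compounds on slides; z-score merges feature fluorescence and signal-to-noise across triplicate slides.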 Conditions: higher = more signal.
Experiment [4] is described as follows: small molecules captured by biotinylated probe aFGF10 – biochemical, small-molecule microarray, fluorescence 635/667, stem cell growth factor project, primary screen (AID 1071).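 Further: score merges 667 nm spot intensity and signal to noise from triplicate slides.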 Conditions: higher = more signal.
For experiment [5], the target named is Neurogenic locus notch homolog protein 2 (Homo sapiens) (UniProt Q04721). The experiment in a line: small molecules binding Notch2 protein – biochemical, small-molecule microarray, 635 nm fluorescence, stem cell growth factors, primary screen (AID 1073). The following applies: higher = more signal.
Experiment [6] concerns the target Pro-neuregulin-1, membrane-bound isoform (Homo sapiens) (UniProt Q02297). Kind of experiment: small molecules binding neuregulin-1 protein – biochemical, small-molecule microarray, fluorescence 635/667, psychiatric disease protein project, primary screen (AID 1075).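 Further: score combines 667 nm spot fluorescence with signal to noise.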 Conditions: NRG1 binding, 635 nm fluorescence, higher = more signal.
The subject of experiment [7] is Neuregulin-1 EGF-like domain. The experiment in a line: small molecules binding NRG1 EGF domain – biochemical, small-molecule microarray, 635 nm fluorescence, primary screen (AID 1081).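 Further: binding of the protein to compounds printed on small-molecule microarray slides.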 Conditions: higher = more signal.
Experiment [8] in a line: FRG1 expression reporter modulators in myotubes – cell-based, C2C12 myotubes, firefly/Renilla luciferase, luminescence, FRG1 inhibition for FSHD, primary screen (AID 1084). Conditions: FRG1 promoter luciferase, higher = more signal, called active from +8 up or from −8 down.
Experiment [9] is described as follows: small molecules captured by biotinylated probe aFST – biochemical, small-molecule microarray, fluorescence 635/667, stem cell growth factor project, primary screen (AID 1086).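 Further: score merges 667 nm fluorescence with signal-to-noise of each printed compound spot.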 Conditions: higher = more signal.
Experiment [10] can be described thus: binders of probe aHhip on microarray, primary screen, stem cell growth factor project, biochemical, small-molecule microarray, fluorescence 635/667 (AID 1087).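 Further: score merges spot fluorescence at 667nm with spot signal to noise ratio.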 The following applies: higher = more signal.
Experiment [11] deals with PRMT1 (protein arginine N-methyltransferase 1). The experiment in a line: small molecules binding arginine methyltransferase PRMT1 – biochemical, small-molecule microarray, 635 nm fluorescence, primary screen (AID 1088).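 Further: binding of Prmt1 protein to compounds spotted on small-molecule microarray slides.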 The following applies: higher = more signal.
Experiment [12] is described as follows: growth effects on S. cerevisiae YJM789 – YJM789 clinical isolate, OD600, 24 h, basal, primary screen (AID 1089).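 Further: growth of clinical yeast isolate S. cerevisiae YJM 789 seeded 1000 cells per well; test concentration not given here.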 Conditions: higher = more signal, called active from +8 up or from −8 down.
Experiment [13] in a line: S. pombe growth modifiers, basal conditions – strain 972, OD600, 24 h, no modulator, primary screen (AID 1090).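 Further: basal condition with compound alone and no growth modifier present; test concentration not given here.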 Conditions: S. pombe 972 growth, higher = more signal, called active from +8 up or from −8 down.
Experiment [14] can be described thus: budding yeast growth modifiers under rapamycin – strain BY4716, OD600, 96 h, primary screen (AID 1091). Further: test concentration not given here. The following applies: S. cerevisiae BY4716 + rapamycin, higher = more signal, called active from +8 up or from −8 down.
Experiment [15] deals with Torsin-1A-interacting protein 2 (Homo sapiens) (UniProt Q8NFQ8). The experiment in a line: small molecules binding lysate-expressed LULL1 – cell lysate, human LULL1 lysate, 635/667 nm fluorescence, primary screen (AID 1092).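 Further: probe is lysate of COS7 cells overexpressing human LULL1; score merges per-feature 667 nm fluorescence with signal-to-noise.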 Conditions: small-molecule microarray, hLULL1 lysate binding, 635 nm fluorescence; higher = more signal.
The nature of experiment [16]: optical density change of DRC41 E. coli – strain DRC41, OD650, 24 h, E. coli filamentation project, primary screen (AID 1093).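 Further: MC1000 strain lacking acrAB efflux and sulA so SOS filamentation is blocked; test concentration not given here.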 Conditions: E. coli DRC41 growth, higher = more signal, called active from +8 up or from −8 down.
Experiment [17] in a line: probe aLefty2 binding to arrayed compounds – biochemical, biotinylated probe, 635/667 nm fluorescence, primary screen (AID 1094).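 Further: score merges spot fluorescence near 667 nm with spot signal-to-noise ratio.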 Conditions: small-molecule microarray, higher = more signal.
Experiment [18] deals with Noggin (protein binding on small-molecule microarray). Kind of experiment: small molecules binding Noggin protein – biochemical, 635/667 nm fluorescence, primary screen (AID 1095).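 Further: score merges 667 nm feature fluorescence with signal to noise over triplicate slides.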 The following applies: 635 nm fluorescence, higher = more signal.
In experiment [19] the target is Neurogenic locus notch homolog protein 3 (Homo sapiens) (UniProt Q9UM47). The experiment in a line: small molecules binding NOTCH3 protein – biochemical, 635/667 nm fluorescence, primary screen (AID 1096). The following applies: small-molecule microarray, 635 nm fluorescence, higher = more signal.
The nature of experiment [20]: probe aEGFR binding to arrayed compounds – biochemical, biotinylated probe, 635/667 nm fluorescence, primary screen (AID 1097).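 Further: probe is a biotinylated anti-EGFR antibody binding compounds printed on slides; score combines fluorescence near 667 nm and signal to noise of each spot.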 Conditions: small-molecule microarray, higher = more signal.

The source made the active and inactive calls.

Sequence of Neurogenic locus notch homolog protein 2 (Homo sapiens) (Q04721 whole entry, looked up, canonical isoform): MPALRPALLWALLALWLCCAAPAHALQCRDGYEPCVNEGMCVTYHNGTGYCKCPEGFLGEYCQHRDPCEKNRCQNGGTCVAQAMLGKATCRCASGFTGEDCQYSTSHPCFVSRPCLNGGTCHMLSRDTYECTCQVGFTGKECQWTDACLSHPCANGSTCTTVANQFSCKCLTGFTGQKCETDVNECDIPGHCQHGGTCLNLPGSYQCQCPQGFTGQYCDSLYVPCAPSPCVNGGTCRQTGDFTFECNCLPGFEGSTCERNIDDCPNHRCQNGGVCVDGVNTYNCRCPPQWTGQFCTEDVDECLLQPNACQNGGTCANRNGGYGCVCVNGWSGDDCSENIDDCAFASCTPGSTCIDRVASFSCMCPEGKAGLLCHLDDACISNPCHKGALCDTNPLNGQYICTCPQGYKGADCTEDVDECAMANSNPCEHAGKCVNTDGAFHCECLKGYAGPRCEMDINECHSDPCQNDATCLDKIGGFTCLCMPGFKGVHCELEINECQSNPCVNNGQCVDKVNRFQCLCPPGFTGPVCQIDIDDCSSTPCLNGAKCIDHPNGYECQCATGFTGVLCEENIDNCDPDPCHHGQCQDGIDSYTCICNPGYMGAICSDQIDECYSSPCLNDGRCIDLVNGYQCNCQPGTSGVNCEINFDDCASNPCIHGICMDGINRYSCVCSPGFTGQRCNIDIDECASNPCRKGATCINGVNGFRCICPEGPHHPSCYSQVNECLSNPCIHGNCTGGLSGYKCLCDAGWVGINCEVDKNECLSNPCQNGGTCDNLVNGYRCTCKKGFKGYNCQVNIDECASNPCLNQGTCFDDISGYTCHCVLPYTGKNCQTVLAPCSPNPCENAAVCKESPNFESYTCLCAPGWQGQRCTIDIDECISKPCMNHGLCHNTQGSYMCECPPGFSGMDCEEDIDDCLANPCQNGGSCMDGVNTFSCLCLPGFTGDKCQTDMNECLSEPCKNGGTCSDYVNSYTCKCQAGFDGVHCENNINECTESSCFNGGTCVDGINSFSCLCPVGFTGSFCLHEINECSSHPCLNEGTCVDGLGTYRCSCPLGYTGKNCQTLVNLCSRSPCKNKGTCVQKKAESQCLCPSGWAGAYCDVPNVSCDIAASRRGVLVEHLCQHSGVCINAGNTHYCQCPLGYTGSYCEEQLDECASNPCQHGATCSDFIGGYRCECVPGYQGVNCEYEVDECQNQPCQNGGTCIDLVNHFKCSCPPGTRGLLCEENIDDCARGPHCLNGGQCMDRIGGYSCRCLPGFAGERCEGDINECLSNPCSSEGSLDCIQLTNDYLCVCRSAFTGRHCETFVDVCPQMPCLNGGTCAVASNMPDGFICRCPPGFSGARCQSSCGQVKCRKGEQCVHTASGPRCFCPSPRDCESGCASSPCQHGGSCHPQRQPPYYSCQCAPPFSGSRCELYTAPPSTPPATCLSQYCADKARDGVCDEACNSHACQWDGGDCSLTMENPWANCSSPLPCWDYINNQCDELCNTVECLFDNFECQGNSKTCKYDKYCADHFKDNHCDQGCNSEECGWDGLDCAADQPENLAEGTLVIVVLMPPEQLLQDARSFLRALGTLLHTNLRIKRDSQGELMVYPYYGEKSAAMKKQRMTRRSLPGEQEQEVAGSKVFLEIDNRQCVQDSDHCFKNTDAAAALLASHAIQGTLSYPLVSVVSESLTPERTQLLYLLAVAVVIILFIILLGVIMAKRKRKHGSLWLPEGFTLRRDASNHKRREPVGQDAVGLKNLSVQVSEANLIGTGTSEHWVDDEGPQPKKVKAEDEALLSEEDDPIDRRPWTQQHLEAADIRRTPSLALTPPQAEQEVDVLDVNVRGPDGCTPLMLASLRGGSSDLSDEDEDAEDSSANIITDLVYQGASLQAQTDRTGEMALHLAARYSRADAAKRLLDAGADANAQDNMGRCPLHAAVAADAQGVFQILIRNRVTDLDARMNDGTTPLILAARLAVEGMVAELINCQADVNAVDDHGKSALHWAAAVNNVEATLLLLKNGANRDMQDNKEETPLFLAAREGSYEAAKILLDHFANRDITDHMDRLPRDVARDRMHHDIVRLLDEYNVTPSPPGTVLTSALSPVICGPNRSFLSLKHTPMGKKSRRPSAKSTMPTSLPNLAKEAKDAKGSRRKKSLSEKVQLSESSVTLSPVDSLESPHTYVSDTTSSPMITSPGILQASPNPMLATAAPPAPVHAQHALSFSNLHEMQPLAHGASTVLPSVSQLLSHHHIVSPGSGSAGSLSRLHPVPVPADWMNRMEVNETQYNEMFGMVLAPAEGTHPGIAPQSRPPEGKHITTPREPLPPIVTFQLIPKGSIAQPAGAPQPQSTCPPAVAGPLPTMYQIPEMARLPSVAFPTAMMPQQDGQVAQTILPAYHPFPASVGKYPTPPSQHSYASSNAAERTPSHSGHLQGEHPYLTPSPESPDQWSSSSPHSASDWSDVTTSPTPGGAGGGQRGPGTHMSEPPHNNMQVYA
Sequence of Pro-neuregulin-1, membrane-bound isoform (Homo sapiens) (Q02297 whole entry, looked up, the tested form may be a part, canonical isoform): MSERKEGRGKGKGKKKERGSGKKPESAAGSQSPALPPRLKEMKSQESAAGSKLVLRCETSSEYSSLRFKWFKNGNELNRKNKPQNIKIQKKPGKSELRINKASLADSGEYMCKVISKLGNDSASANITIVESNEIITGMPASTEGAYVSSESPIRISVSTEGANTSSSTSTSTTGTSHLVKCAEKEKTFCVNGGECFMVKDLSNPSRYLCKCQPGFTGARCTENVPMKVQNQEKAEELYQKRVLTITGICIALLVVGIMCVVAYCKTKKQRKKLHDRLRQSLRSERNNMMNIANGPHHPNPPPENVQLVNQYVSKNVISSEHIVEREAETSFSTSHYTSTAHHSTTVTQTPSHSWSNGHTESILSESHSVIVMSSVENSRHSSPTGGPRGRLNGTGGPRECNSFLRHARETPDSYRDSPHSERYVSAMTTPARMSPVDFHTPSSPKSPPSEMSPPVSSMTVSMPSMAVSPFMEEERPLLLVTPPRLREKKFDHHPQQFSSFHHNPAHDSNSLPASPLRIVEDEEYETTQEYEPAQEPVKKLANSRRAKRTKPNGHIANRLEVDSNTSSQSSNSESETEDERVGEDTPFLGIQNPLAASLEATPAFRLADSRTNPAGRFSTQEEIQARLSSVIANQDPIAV
Sequence of Torsin-1A-interacting protein 2 (Homo sapiens) (Q8NFQ8 whole entry, looked up): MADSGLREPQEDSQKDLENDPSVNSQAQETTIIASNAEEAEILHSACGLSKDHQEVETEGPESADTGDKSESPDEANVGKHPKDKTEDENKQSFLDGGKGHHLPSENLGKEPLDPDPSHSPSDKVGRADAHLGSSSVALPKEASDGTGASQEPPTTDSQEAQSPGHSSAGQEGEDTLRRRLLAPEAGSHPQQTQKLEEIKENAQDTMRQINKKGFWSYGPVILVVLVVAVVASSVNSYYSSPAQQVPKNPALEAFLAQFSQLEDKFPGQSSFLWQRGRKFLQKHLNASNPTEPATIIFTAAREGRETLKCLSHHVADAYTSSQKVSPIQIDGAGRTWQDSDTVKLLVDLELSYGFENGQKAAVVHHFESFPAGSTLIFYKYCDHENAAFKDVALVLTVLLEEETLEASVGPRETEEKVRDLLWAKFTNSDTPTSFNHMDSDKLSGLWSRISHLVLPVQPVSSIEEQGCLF

With `C=CC(=C)[C@H]1Oc2ccccc2S(=O)(=O)N2CCC[C@@H]12`, the composite z-score was 0.289 in [1]; 0.196 in [2]; -0.116 in experiment [3]; -0.185 in experiment [4]; -0.128 in experiment [5]; -0.57 in experiment [6]. The composite z-score in experiment [7] was -0.595; in experiment [9], 0.303; in [10], -0.329; in experiment [11] it was -1.3; in experiment [15], -0.562; in experiment [17], 0.0189. The composite z-score in experiment [18] was 0.518; in experiment [19], -0.406; in experiment [20], -0.152. Further, the z-score was -0.0188 (inactive) in [8]; -0.946 (inactive) in [12]; -2.71 (inactive) in experiment [13]; -0.601 (inactive) in experiment [14]; -0.504 (inactive) in [16].

In the case of `C=CCN1C(=O)[C@@]2(CC=C)N=C(c3ccc(OCCCO)cc3)O[C@H]2c2ccccc21`, the composite z-score in experiment [1] was 0.529; in experiment [2], 0.194; in experiment [3], 0.0606; in experiment [4], -0.0534; in [5], 1.38; in experiment [6] it was 1.3. Besides, the composite z-score in [7] is 1.37; in experiment [9], 0.835; in experiment [10], -0.318; in experiment [11], 1.54; in experiment [15], 3.6; in experiment [17], 0.357. Further, the composite z-score in experiment [18] stood at 1.33; in [19], 0.874; in experiment [20] it was 0.297. Also, the z-score was -2.47 (inactive) in experiment [8]; -3.69 (inactive) in experiment [12]; -4.72 (inactive) in experiment [13]; 0.764 (inactive) in experiment [14]; 1.47 (inactive) in [16].

As for `[N-]=[N+]=Nc1ccccc1[C@@H]1OC(c2ccc(OCCCO)cc2)=N[C@]1(Cc1ccccc1)C(=O)N1CCOCC1`, the composite z-score in experiment [1] stood at 0.324; in experiment [2], 0.0788; in experiment [3], 0.14; in experiment [4], 0.781; in experiment [5], 1.55; in [6], 1.26. The composite z-score in experiment [7] was 1.2; in [9], 0.802; in [10], 0.0053; in experiment [11], 1.56; in [15], 3.22; in experiment [17], 0.225. In addition, the composite z-score in experiment [18] is 0.328; in [19] it was 1.1; in [20] it was 0.276. Moreover, the z-score in experiment [8] is -1.5 (inactive); in experiment [12] it was 0.785 (inactive); in experiment [13], -1.26 (inactive); in experiment [14] it was 1.85 (inactive); in experiment [16], 0.301 (inactive).

With `C#C[C@H](O[Si](C#Cc1ccc(Oc2ccccc2)cc1)(C(C)C)C(C)C)c1ccccc1`, the composite z-score in [1] was -0.247; in experiment [2] it was 1.27; in experiment [3] it was -0.0613; in [4] it was 0.853; in [5] it was 1.25; in experiment [6], 0.206. Moreover, the composite z-score in experiment [7] is 0.801; in experiment [9], 0.315; in experiment [10], -0.0994; in experiment [11], 1.23; in [15], 1.02; in experiment [17], -0.0666. Also, the composite z-score is 0.531 in experiment [18], 0.185 in experiment [19] and -0.0286 in [20]. The z-score in experiment [8] is 0.297 (inactive); in experiment [12], -0.824 (inactive); in experiment [13], -19.1 (active); in experiment [14] it was -0.42 (inactive); in [16], -0.547 (inactive).

Turning to `CCOC(=O)C[C@H]1[C@H](OC(=O)c2ccc(C(=O)c3ccccc3)cc2)[C@@H](NC(=O)CC(C)C)c2cc(OCCCO)ccc2N1C(=O)c1ccc2ccccc2n1`, the composite z-score in experiment [1] is -0.538; in experiment [2] it was 0.154; in [3], -0.0715; in experiment [4], 0.86; in [5], 1.28; in experiment [6], 0.621. For the same compound, the composite z-score is 1.22 in experiment [7]; 0.334 in experiment [9]; -0.137 in experiment [10]; 1.48 in experiment [11]; 1.99 in experiment [15]; 0.106 in [17]. Besides, the composite z-score in [18] was 0.693; in experiment [19], 1.13; in [20], -0.0565. In addition, the z-score in experiment [8] was -0.291 (inactive); in experiment [12], 1.09 (inactive); in [13], 0.606 (inactive); in [14], 0.607 (inactive); in experiment [16], 0.995 (inactive).
